Assay results: PubChem BioAssay (NCI)
The panel holds about 79,000 compounds, 15% with a hit somewhere; the sample as a whole holds those more often. Rule as the data show it: active = growth inhibition above about 70%; inactive = the rest.

Legend:
[1] = NCI Yeast Anticancer Drug Screen. Data for the rad50 strain (AID 155);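 also: 0% = growth of vehicle-only cultures of the same strain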; details: S. cerevisiae rad50 strain growth inhibition, active compounds read high; at 50.0 µM unless noted
In short: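 Genetically altered yeast (DNA repair pathway); compound treatment; growth inhibition vs vehicle ctrl.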

[2] = NCI Yeast Anticancer Drug Screen. Data for the mec2-1 strain (AID 157); details: S. cerevisiae mec2-1 strain, active compounds read high; at 50.0 µM unless noted
In short: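 Test agents were screened against the mec2-1 yeast strain, with defined DNA repair or cell cycle alteration. Growth was scored as inhibition against vehicle-only controls.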

[3] = NCI Yeast Anticancer Drug Screen. Data for the sgs1 mgt1 strain (AID 161);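 also: 0% = growth of cultures given vehicle only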; details: S. cerevisiae sgs1 mgt1 strain, active compounds read high; at 50.0 µM unless noted
In short: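 Read-out: growth inhibition vs vehicle controls. Cells: mutant yeast strain deficient in DNA damage repair.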

[4] = NCI Yeast Anticancer Drug Screen. Data for the cln2 rad14 strain (AID 165);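 also: 0% = growth equal to vehicle treated cultures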; details: S. cerevisiae cln2 rad14 strain, active compounds read high; at 50.0 µM unless noted
In short: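 Growth of compound-exposed yeast (cln2 rad14 genotype) measured and expressed as inhibition relative to vehicle.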

[5] = NCI Yeast Anticancer Drug Screen. Data for the bub3 strain (AID 167); details: S. cerevisiae bub3 mutant strain, active compounds read high; at 50.0 µM unless noted
In short: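 Yeast carrying a defined mutation is treated with each compound, and growth is compared with that of vehicle-exposed cells to give inhibition.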

[6] = NCI Yeast Anticancer Drug Screen. Data for the mlh1 rad18 strain (AID 175); details: S. cerevisiae mlh1 rad18 strain growth inhibition, active compounds read high; at 50.0 µM unless noted
In short: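 In this whole-cell yeast screen, a strain with altered DNA damage repair is challenged with compound, and its growth is measured against matched vehicle-treated controls.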

Measured: growth inhibition

CC(=O)[C@@]1(O)CC[C@H]2[C@@H]3CC=C4C[C@@H](Cl)CC[C@]4(C)[C@H]3CC[C@@]21C
inactive: [1] -16.9% | [2] 4.85% | [3] 13.8% | [4] -2.75% | [5] 8.5% | [6] 7.1%

CCN(CC)C(=S)SCC(=O)Nc1nc2c(s1)CCCC2
inactive: [1] -9.25% | [2] -1.25% | [3] -34.2% | [4] 3.75% | [5] 11.3% | [6] 6.9%

O=C(Cc1ccccc1)NCc1ccco1
inactive: [1] -3.25% | [2] 8.55% | [3] -11.6% | [4] -10.9% | [5] -7.45% | [6] 7.3%

OCc1ccc(Cl)c(Cl)c1
inactive: [1] -4.15% | [2] -11.9% | [3] 0.1% | [4] 8.15% | [5] 2.8% | [6] 3.3%
